Several values for one entry are separate records, joined by “and”; a condition that tells them apart may be missing. Identical values can stand only once. About 79,000 compounds went through this panel and 15% of them were active in at least one assay; those are over-represented in the sample as a whole. A number with no mark means an inactive call. Activity calls are given as the source filed them. No stated cut-off is given here; in the data, active means growth inhibition above about 70%; inactive means the rest.
Columns and labels:
[1] = NCI Yeast Anticancer Drug Screen. Data for the rad50 strain (AID 155);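 further: 0% = growth of vehicle-only cultures of the same strain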; conditions: S. cerevisiae rad50 strain growth inhibition, stronger effect = higher value
Outline: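 Readout: growth inhibition relative to vehicle-treated cultures. Compound exposure was carried out in a genetically defined yeast strain deficient in DNA damage repair.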

[2] = NCI Yeast Anticancer Drug Screen. Data for the mec2-1 strain (AID 157); conditions: S. cerevisiae mec2-1 strain, stronger effect = higher value
Outline: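 mec2-1 yeast strain, carrying an alteration in DNA damage repair or cell cycle control, was exposed to compounds; growth inhibition was measured relative to vehicle-treated controls.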

[3] = NCI Yeast Anticancer Drug Screen. Data for the sgs1 mgt1 strain (AID 161);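 further: 0% = growth of cultures given vehicle only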; conditions: S. cerevisiae sgs1 mgt1 strain, stronger effect = higher value
Outline: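 Yeast cells carrying a defined DNA-repair defect were exposed to test compounds. Growth inhibition was measured relative to vehicle-treated controls.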

[4] = NCI Yeast Anticancer Drug Screen. Data for the cln2 rad14 strain (AID 165);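 further: 0% = growth equal to vehicle treated cultures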; conditions: S. cerevisiae cln2 rad14 strain, stronger effect = higher value
Outline: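 Yeast carrying cln2 and rad14 alterations (cell cycle control and DNA damage repair) were exposed to compounds. Growth inhibition was measured against vehicle-treated controls.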

[5] = NCI Yeast Anticancer Drug Screen. Data for the bub3 strain (AID 167); conditions: S. cerevisiae bub3 mutant strain, stronger effect = higher value
Outline: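 Readout: yeast growth inhibition, expressed relative to vehicle-only wells. The test organism is a mutant strain from a panel with lesions in DNA repair or checkpoint genes.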

[6] = NCI Yeast Anticancer Drug Screen. Data for the mlh1 rad18 strain (AID 175); conditions: S. cerevisiae mlh1 rad18 strain growth inhibition, stronger effect = higher value
Outline: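 Growth inhibition of the yeast strain was measured after compound exposure and expressed relative to vehicle-treated controls. The strain carries defined defects in DNA damage repair.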

[7] = at 5.0 µM (retest, dose inferred, filed as 0.5)
[8] = at 50.0 µM (retest, dose inferred, filed as 5.0)

O=NC1C(Cl)C2CC1C1C(Br)C(Br)CC21 (stereo unspecified)
growth inhibition [1, 7]: 4% and 3%
growth inhibition [1, 8]: 4% and 46%
growth inhibition ([1]; at 50.0 µM): 3.2% and 55.5% and 48.2%
growth inhibition [2, 7]: 23% and 4%
growth inhibition [2, 8]: 2% and 22%
growth inhibition ([2]; at 50.0 µM): 1.4% and 32.1% and 34%
growth inhibition [3, 7]: -3% and -2%
growth inhibition [3, 8]: 2% and 29%
growth inhibition ([3]; at 50.0 µM): 19.9% and 66.5% and 56.3%
growth inhibition [4, 7]: 1% and 0%
growth inhibition [4, 8]: 1% and 16%
growth inhibition ([4]; at 50.0 µM): -26.6% and 7.1% and 6.65%
growth inhibition [5, 7]: 4% and 0%
growth inhibition [5, 8]: -7% and 7%
growth inhibition ([5]; at 50.0 µM): -5.1% and 11.2% and 8.2%
growth inhibition [6, 7]: 6% and 4%
growth inhibition [6, 8]: 31% and 52%
growth inhibition ([6]; at 50.0 µM): 30.6% and 69.8% and 59.1%

OC(C/C=C/c1ccccc1)(c1ccccc1)c1ccccc1
growth inhibition [1, 7]: 3%
growth inhibition [1, 8]: 39%
growth inhibition ([1]; at 50.0 µM): 97% (active) and 97.5% (active)
growth inhibition [2, 7]: -1%
growth inhibition [2, 8]: 48%
growth inhibition ([2]; at 50.0 µM): 98.7% (active)
growth inhibition [3, 7]: 7%
growth inhibition [3, 8]: 52%
growth inhibition ([3]; at 50.0 µM): 98.1% (active) and 98.2% (active)
growth inhibition [4, 7]: 7%
growth inhibition [4, 8]: 55%
growth inhibition ([4]; at 50.0 µM): 96.9% (active) and 98.2% (active)
growth inhibition [5, 7]: 29%
growth inhibition [5, 8]: 83% (active)
growth inhibition ([5]; at 50.0 µM): 96.8% (active) and 97.7% (active)
growth inhibition [6, 7]: -2%
growth inhibition [6, 8]: 61%
growth inhibition ([6]; at 50.0 µM): 97.4% (active) and 98.2% (active)

Oc1c(Cl)cc(Cl)c(Cl)c1Cl
growth inhibition [1, 7]: -2% and 11%
growth inhibition [1, 8]: 94% (active) and 98% (active)
growth inhibition ([1]; at 50.0 µM): 85.2% (active) and 98.3% (active)
growth inhibition [2, 7]: 8% and 14%
growth inhibition [2, 8]: 96% (active) and 98% (active)
growth inhibition ([2]; at 50.0 µM): 94.3% (active) and 99.6% (active)
growth inhibition [3, 7]: -3% and 3%
growth inhibition [3, 8]: 98% (active) and 86% (active)
growth inhibition ([3]; at 50.0 µM): 80.5% (active) and 99.3% (active)
growth inhibition [4, 7]: 11% and -10%
growth inhibition [4, 8]: 98% (active) and 97% (active)
growth inhibition ([4]; at 50.0 µM): 89.7% (active) and 98.5% (active)
growth inhibition [5, 7]: -3% and 39%
growth inhibition [5, 8]: 85% (active) and 96% (active)
growth inhibition ([5]; at 50.0 µM): 88.8% (active) and 99.1% (active)
growth inhibition [6, 7]: 4% and 7%
growth inhibition [6, 8]: 92% (active) and 96% (active)
growth inhibition ([6]; at 50.0 µM): 93.8% (active) and 98.7% (active)

O=C1CSC(=S)N1c1ccc(F)c(F)c1
growth inhibition [1, 7]: 4%
growth inhibition [1, 8]: 90% (active)
growth inhibition ([1]; at 50.0 µM): 97.5% (active)
growth inhibition [2, 7]: -12%
growth inhibition [2, 8]: 95% (active)
growth inhibition ([2]; at 50.0 µM): 97.2% (active)
growth inhibition [3, 7]: 4%
growth inhibition [3, 8]: 94% (active)
growth inhibition ([3]; at 50.0 µM): 97% (active)
growth inhibition [4, 7]: -3%
growth inhibition [4, 8]: 43%
growth inhibition ([4]; at 50.0 µM): 86.2% (active)
growth inhibition [5, 7]: 0%
growth inhibition [5, 8]: 92% (active)
growth inhibition ([5]; at 50.0 µM): 96.3% (active)
growth inhibition [6, 7]: -3%
growth inhibition [6, 8]: 95% (active)
growth inhibition ([6]; at 50.0 µM): 96.4% (active)

Cc1nc2c(ccc3[nH]c4ccccc4c32)s1
growth inhibition [1, 7]: 7%
growth inhibition [1, 8]: 99% (active)
growth inhibition ([1]; at 50.0 µM): 90.8% (active)
growth inhibition [2, 7]: 9%
growth inhibition [2, 8]: 99% (active)
growth inhibition ([2]; at 50.0 µM): 92.5% (active)
growth inhibition [3, 7]: 16%
growth inhibition [3, 8]: 99% (active)
growth inhibition ([3]; at 50.0 µM): 91% (active)
growth inhibition [4, 7]: -16%
growth inhibition [4, 8]: 99% (active)
growth inhibition ([4]; at 50.0 µM): 91% (active)
growth inhibition [5, 7]: 8%
growth inhibition [5, 8]: 99% (active)
growth inhibition ([5]; at 50.0 µM): 91.8% (active)
growth inhibition [6, 7]: 10%
growth inhibition [6, 8]: 99% (active)
growth inhibition ([6]; at 50.0 µM): 89.9% (active)

CCC1CCCC(=O)C1 (stereo unspecified)
growth inhibition [1, 7]: 2%
growth inhibition [1, 8]: 2%
growth inhibition ([1]; at 50.0 µM): 89.2% (active)
growth inhibition [2, 7]: -1%
growth inhibition [2, 8]: -5%
growth inhibition ([2]; at 50.0 µM): 53.6%
growth inhibition [3, 7]: 0%
growth inhibition [3, 8]: -1%
growth inhibition ([3]; at 50.0 µM): 14.1%
growth inhibition [4, 7]: 3%
growth inhibition [4, 8]: 1%
growth inhibition ([4]; at 50.0 µM): 36.2%
growth inhibition [5, 7]: 2%
growth inhibition [5, 8]: 2%
growth inhibition ([5]; at 50.0 µM): 99.4% (active)
growth inhibition [6, 7]: -2%
growth inhibition [6, 8]: 0%
growth inhibition ([6]; at 50.0 µM): 91.8% (active)

C=CCNC(=O)c1ccccc1SC(C)=O
growth inhibition [1, 7]: 14%
growth inhibition [1, 8]: 99% (active)
growth inhibition ([1]; at 50.0 µM): 88.9% (active)
growth inhibition [2, 7]: 33%
growth inhibition [2, 8]: 99% (active)
growth inhibition ([2]; at 50.0 µM): 91.5% (active)
growth inhibition [3, 7]: 20%
growth inhibition [3, 8]: 99% (active)
growth inhibition ([3]; at 50.0 µM): 89% (active)
growth inhibition [4, 7]: 23%
growth inhibition [4, 8]: 96% (active)
growth inhibition ([4]; at 50.0 µM): 72% (active)
growth inhibition [5, 7]: 52%
growth inhibition [5, 8]: 99% (active)
growth inhibition ([5]; at 50.0 µM): 89.2% (active)
growth inhibition [6, 7]: 18%
growth inhibition [6, 8]: 99% (active)
growth inhibition ([6]; at 50.0 µM): 89.3% (active)

From PubChem BioAssay (NCI)
